Assay results as given in PubChem BioAssay (NCATS).
Inconclusive results are not listed. The source made the active and inactive calls. Unless noted, the call rests on the fitted dose curve; in most records, active means well fitted curve in the direction sought with a large enough effect; inconclusive means small, poorly fitted or top-dose-only effect, or another doubt; inactive means no such curve, though single readings can be large; an effect the other way counts as inactive or inconclusive.

Columns and labels:
[1] = target: Lysosomal acid glucosylceramidase (Homo sapiens) (UniProt P04062); experiment: Glucocerebrosidase-p2 (AID 348; in the data active means potency below about 10 µM; further: potency means the concentration at half of the fitted maximal effect); settings: purified GBA, blue fluorogenic substrate, 40 min
Sequence of Lysosomal acid glucosylceramidase (Homo sapiens) (P04062 whole entry, looked up): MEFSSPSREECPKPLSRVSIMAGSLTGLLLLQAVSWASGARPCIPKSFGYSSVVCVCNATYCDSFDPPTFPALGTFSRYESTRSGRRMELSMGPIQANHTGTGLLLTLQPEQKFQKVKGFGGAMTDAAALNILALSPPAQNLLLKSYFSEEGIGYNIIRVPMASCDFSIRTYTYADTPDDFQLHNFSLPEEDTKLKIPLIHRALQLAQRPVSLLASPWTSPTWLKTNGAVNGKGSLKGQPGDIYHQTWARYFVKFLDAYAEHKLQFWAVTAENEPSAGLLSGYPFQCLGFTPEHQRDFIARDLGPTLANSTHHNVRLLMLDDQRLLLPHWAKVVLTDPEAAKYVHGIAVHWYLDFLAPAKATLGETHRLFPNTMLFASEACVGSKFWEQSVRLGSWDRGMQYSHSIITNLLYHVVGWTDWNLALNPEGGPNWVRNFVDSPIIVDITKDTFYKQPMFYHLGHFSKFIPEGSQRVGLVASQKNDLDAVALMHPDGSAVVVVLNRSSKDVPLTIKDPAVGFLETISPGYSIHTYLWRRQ
Procedure, shortened: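 Normal human glucocerebrosidase (0.2 nM) with blue fluorogenic substrate (80 uM final) in citrate/phosphate pH 5.9 with 10mM sodium taurocholate, 0.01% tween-20; 40 min RT, NaOH/glycine stop; fluorescence Ex 365/Em 440; AC50 from a titration from 0.6 nM upwards.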

[2] = AP1 Signaling Pathway (AID 357; active means well fitted curve in either direction with a large enough effect, not every such curve was filed as active;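 further: ME-180 reporter cells stimulated with EGF at its EC50 level; on the % scale 0 is the no-effect control and ±100 the full control effect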); settings: ME-180 AP-1-bla reporter, EGF-induced, beta-lactamase ratio, 5 h; at 7.69 µM (top of the series) unless noted
Procedure, shortened: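 Modulation of EGF-driven AP-1 transcription was assessed with a beta-lactamase reporter in ME-180 cells. Compound and EC50 EGF were co-incubated 5 hours at 37 °C before 2.5-hour CCF4 loading at room temperature and dual-emission reading.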

[3] = target: Cytochrome P450 1A2 (Homo sapiens) (UniProt P05177); experiment: p450-cyp1a2 (AID 410; calls by dose curve; further: potency means the concentration at half of the fitted maximal effect); settings: recombinant CYP1A2, luciferin-ME demethylation, luminescence; series mostly up to 57 µM
Sequence of Cytochrome P450 1A2 (Homo sapiens) (P05177 whole entry, looked up): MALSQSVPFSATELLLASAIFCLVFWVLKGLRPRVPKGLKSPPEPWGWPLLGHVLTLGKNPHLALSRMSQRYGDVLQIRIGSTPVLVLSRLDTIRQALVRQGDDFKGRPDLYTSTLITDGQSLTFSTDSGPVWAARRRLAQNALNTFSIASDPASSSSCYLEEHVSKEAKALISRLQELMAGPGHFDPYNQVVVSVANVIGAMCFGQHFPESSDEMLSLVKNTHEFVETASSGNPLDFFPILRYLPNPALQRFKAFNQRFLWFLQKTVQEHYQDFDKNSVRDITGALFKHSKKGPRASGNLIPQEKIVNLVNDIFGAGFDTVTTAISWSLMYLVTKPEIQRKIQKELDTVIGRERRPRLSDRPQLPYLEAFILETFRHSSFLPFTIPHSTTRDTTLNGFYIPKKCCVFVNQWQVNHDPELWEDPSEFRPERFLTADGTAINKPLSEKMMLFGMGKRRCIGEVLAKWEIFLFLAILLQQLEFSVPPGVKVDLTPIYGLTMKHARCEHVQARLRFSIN
Procedure, shortened: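 Luminescent demethylation readout: Luciferin-ME (100uM, equal to Km) turned over by 20nM CYP1A2 for 60 min at room temperature after NADPH regeneration addition, following 10 min compound preincubation. Normalization used 57 uM furafylline as full inhibition.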

[4] = Stat Signaling Pathway (AID 446; active means well fitted curve in either direction with a large enough effect, not every such curve was filed as active;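 further: ME-180 cervical cancer cells given 40 pM IL-6 alongside compound; SIE-controlled beta-lactamase reporter measured as 460/530 nm FRET emission ratio; on the % scale 0 is the no-effect control and ±100 the full control effect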); settings: ME-180 SIE beta-lactamase reporter, IL-6 stimulated, 5 h; at 7.69 µM (top of the series) unless noted
Procedure, shortened: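 Normalization used AC90 stimulation (300 pM IL-6) and AC90 inhibition (125 nM pan-JAK inhibitor at 40 pM IL-6). The underlying signal is SIE-driven beta-lactamase in ME-180 cells after 5 h IL-6 exposure with compound.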

[5] = target: Glucocorticoid receptor (Homo sapiens) (UniProt P04150); experiment: GR-GFP Redistribution (AID 450;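 active means compounds whose dose series gives a full or clear partial fitted curve of increased nuclear translocation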; further: potency means the concentration at half of the fitted maximal effect); settings: U2OS GR-GFP nuclear translocation, laser cytometry, 2 h
Sequence of Glucocorticoid receptor (Homo sapiens) (P04150 whole entry, looked up, the tested form may be a part): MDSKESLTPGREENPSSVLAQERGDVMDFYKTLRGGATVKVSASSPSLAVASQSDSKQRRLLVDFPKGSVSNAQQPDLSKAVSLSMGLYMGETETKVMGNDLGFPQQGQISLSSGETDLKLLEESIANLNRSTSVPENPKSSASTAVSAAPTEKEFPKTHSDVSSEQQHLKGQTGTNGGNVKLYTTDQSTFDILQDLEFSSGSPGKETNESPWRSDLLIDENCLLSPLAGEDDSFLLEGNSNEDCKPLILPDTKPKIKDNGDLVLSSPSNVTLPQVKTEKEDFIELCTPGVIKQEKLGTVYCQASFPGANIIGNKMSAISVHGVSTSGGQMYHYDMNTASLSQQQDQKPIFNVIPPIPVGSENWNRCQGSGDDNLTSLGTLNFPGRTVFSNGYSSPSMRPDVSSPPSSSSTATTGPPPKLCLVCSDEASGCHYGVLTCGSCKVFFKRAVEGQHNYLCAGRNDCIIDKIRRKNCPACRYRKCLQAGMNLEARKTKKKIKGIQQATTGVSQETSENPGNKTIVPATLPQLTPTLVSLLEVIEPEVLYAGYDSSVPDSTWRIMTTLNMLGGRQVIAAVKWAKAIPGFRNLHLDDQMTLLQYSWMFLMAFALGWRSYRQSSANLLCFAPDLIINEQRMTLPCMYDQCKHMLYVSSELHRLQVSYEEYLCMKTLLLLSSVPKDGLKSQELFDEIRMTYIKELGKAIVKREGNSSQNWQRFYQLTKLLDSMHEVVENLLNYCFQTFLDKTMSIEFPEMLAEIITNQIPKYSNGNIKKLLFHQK

[6] = target: Glucocorticoid receptor (Homo sapiens) (UniProt P04150); experiment: GR-EFC Redistribution (AID 451; calls by dose curve; further: potency means the concentration at half of the fitted maximal effect); settings: CHO-K1 GR-EFC translocation, beta-gal luminescence, 2 h
Procedure, shortened: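 CHO-K1 cells expressing nuclear EA and GR-ED fragments of b-gal; compounds titrated up to 46 uM final, 2 h at 37 C. GR nuclear translocation read as complemented b-gal luminescence after 1 h RT detection.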

[7] = target: Mitogen-activated protein kinase 10 (Mus musculus) (UniProt Q61831); experiment: JNK3 AlphaScreen Assay (AID 530; active means well fitted curve in either direction with a large enough effect, not every such curve was filed as active;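 further: kinase came from lysate of stimulated human HepG2 cells; signal reports phosphorylation of biotinylated GST-cJun 1-79 at Ser73 with 10 µM ATP; on the % scale 0 is the no-effect control and ±100 the full control effect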); settings: JNK3 lysate, c-Jun phosphorylation; series mostly up to 57.1 µM
Procedure, shortened: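 Activity was read by AlphaScreen after JNK3-containing HepG2 lysate (cytokine pre-activated) phosphorylated biotinylated GST-cJun with 10 uM ATP at room temperature. Phospho-Ser73 cJun antibody with Protein-A acceptor beads provided detection.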

[8] = target: 3',5'-cyclic-AMP phosphodiesterase 4B (Homo sapiens) (UniProt Q07343); experiment: qHTS Assay for Inhibitors of PDE-IV (AID 607; active means well fitted activation curve with a large enough effect in the main read-out, with a control signal flat, not every such curve was filed as active; further: % of control where 0% means no effect); settings: HEK293 ACTOne CNG channel cells, membrane potential fluorescence; series mostly up to 22.9 µM
Sequence of 3',5'-cyclic-AMP phosphodiesterase 4B (Homo sapiens) (Q07343 whole entry, looked up): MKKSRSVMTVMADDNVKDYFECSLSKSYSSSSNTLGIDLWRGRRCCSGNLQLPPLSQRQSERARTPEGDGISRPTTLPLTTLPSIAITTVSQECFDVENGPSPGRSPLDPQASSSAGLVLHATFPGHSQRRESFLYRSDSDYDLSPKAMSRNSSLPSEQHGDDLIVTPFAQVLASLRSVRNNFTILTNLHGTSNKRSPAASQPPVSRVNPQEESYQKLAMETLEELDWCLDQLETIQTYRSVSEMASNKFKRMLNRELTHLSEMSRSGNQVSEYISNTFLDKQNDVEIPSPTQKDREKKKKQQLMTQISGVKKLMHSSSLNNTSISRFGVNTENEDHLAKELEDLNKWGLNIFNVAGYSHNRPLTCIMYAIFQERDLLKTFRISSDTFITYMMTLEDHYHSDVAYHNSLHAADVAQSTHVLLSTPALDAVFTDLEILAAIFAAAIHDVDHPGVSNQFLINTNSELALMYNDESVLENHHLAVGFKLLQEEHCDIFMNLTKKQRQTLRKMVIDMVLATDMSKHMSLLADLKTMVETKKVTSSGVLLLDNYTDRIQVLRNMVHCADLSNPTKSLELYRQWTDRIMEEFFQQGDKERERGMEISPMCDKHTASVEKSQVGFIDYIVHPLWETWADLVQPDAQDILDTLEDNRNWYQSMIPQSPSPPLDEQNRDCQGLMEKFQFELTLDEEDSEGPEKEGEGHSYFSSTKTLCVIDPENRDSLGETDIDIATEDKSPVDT
Procedure, shortened: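 HEK293 ACTOne cells with CNG channel (1000/well), endogenous PDE4; membrane potential dye, compounds up to 22.9 uM final. Fluorescence Ex 535/Em 590; RO 20-1724 (100 uM final) as reference.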

[9] = target: Cytochrome P450 3A4 (Homo sapiens) (UniProt P08684); experiment: qHTS Assay for Inhibitors and Substrates of Cytochrome P450 3A4 (AID 884); settings: recombinant CYP3A4, Luciferin-PPXE luminescence; series mostly up to 57.1 µM; further: nearly all actives have a fitted effect of over 50% in size; further: potency means the concentration at half of the fitted maximal effect
Sequence of Cytochrome P450 3A4 (Homo sapiens) (P08684 whole entry, looked up): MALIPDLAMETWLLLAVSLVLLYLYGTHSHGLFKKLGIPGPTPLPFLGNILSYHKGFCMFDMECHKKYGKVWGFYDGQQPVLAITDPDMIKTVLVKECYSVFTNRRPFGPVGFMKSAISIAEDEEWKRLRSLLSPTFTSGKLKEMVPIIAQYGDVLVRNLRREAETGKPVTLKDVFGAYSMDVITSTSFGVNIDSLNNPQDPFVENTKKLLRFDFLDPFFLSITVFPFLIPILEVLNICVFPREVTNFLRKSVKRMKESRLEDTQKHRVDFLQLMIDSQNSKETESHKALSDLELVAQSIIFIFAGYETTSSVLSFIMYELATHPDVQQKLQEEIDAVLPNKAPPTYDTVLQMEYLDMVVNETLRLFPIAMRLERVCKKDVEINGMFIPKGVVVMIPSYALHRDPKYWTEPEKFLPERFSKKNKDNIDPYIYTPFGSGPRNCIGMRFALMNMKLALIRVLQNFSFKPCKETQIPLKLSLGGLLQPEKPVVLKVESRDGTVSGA
Procedure, shortened: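 Luminescent readout of luciferin produced by CYP3A4 (20 nM) dealkylation of Luciferin-PPXE, 25 uM (its KM). NADPH-driven reaction ran 60 min at RT after 10 min compound preincubation; data scaled to 57 uM ketoconazole as 100% inhibition.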

[10] = target: Cytochrome P450 3A4 (Homo sapiens) (UniProt P08684); experiment: qHTS Assay for Activators of Cytochrome P450 3A4 (AID 885); settings: recombinant CYP3A4, Luciferin-PPXE luminescence, 60 min; series mostly up to 57.1 µM; further: nearly all actives have a fitted effect of over 65% in size
Procedure, shortened: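 Human CYP3A4 dealkylates Luciferin-PPXE to luciferin, which luciferase detection converts to light. Substrate was at its KM (25uM), buffer 200mM KPO4, reaction 60 min at RT.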

[11] = target: Cytochrome P450 2C19 (Homo sapiens) (UniProt P33261); experiment: qHTS Assay for Inhibitors and Substrates of Cytochrome P450 2C19 (AID 899); settings: recombinant CYP2C19, luciferin-H EGE luminescence; series mostly up to 57.1 µM; further: potency means the concentration at half of the fitted maximal effect; nearly all actives have a fitted effect of over 60% in size
Sequence of Cytochrome P450 2C19 (Homo sapiens) (P33261 whole entry, looked up): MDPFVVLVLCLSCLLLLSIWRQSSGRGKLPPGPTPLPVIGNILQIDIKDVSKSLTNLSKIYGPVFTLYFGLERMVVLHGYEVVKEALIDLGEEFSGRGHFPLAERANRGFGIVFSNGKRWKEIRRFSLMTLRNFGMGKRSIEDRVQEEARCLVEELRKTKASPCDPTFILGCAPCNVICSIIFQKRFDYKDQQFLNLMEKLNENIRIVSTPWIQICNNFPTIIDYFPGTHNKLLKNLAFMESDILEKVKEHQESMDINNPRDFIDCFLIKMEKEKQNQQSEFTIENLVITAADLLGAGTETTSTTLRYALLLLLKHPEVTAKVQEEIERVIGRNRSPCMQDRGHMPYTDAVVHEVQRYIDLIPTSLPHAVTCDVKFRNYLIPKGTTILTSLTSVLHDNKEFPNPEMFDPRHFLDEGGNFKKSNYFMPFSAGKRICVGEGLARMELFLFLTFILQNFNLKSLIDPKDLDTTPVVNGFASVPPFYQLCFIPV
Procedure, shortened: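 5 nM human CYP2C19 with 10uM Luciferin-H EGE (at KM) in 50mM KPO4, compound preincubated 10 min at 37C, then NADPH regeneration for 60 min at 37C. Luciferin read by luminescence after detection reagent; normalized to 57uM ketoconazole as full inhibition.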

[12] = Confirmation and Secondary Assay for Modulators of Hemoglobin Beta Chain Splicing at IVS2 654 locus (AID 910); settings: HeLa EGFP-654 splicing reporter, GFP fluorescence, 48 h; series mostly up to 38.3 µM;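 further: HeLa cells stably carrying EGFP split by mutant beta-globin IVS2-654 intron; % of control where 0% means no effect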
Procedure, shortened: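 HeLa cells stably expressing EGFP interrupted by β-globin IVS2-654 intron, seeded overnight in Opti-MEM/2% FCS, then treated 2 days at 37 °C. Restored splicing read as total peak GFP intensity per well by laser scanning cytometry (488 nm excitation, 500–520 nm emission); 500 nM antisense PNA as control.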

[13] = Confirmation and Secondary Assay for Modulators of Hemoglobin Beta Chain Splicing at IVS2 705 locus (AID 930); settings: HeLa EGFP-705 splicing reporter, GFP fluorescence, 48 h; series mostly up to 38.3 µM;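 further: HeLa cells stably expressing the EGFP-705 splicing reporter; GFP fluorescence per well restored by corrected splicing of the IVS2-705 intron in EGFP; % of control where 0% means no effect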
Procedure, shortened: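 HeLa IVS2-705 EGFP reporter cells, 500/well, compound 2 d at 37C; correct splicing yields fluorescent EGFP. Control: 500 nM antisense PNA. Read-out: total peak GFP intensity.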

[14] = qHTS Assay for Lipid Storage Modulators (AID 1519; calls by dose curve); settings: Drosophila S3 cells, BODIPY lipid droplet/cell ratio, laser cytometry, cells loaded with oleic acid; for activity change, negative = inhibition: at 57.5 µM (top of the series)
Procedure, shortened: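 Cells seeded at 5,000 per well were treated with compounds over a concentration series and loaded with oleic acid (400 uM, as added). Lipid droplet fluorescence (488 nm excitation, 500-530 nm channel) was read by laser-scanning cytometry and normalized to 20 uM Triacsin C.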

[15] = target: Ubiquitin carboxyl-terminal hydrolase 1 (Homo sapiens) (UniProt O94782); experiment: Inhibitors of USP1/UAF1: Pilot qHTS (AID 504865); settings: purified USP1/UAF1, Ub-rhodamine cleavage fluorescence; series mostly up to 54.9 µM; further: nearly all actives have a fitted effect of over 35% in size; further: potency means the concentration at half of the fitted maximal effect
Sequence of Ubiquitin carboxyl-terminal hydrolase 1 (Homo sapiens) (O94782 whole entry, looked up): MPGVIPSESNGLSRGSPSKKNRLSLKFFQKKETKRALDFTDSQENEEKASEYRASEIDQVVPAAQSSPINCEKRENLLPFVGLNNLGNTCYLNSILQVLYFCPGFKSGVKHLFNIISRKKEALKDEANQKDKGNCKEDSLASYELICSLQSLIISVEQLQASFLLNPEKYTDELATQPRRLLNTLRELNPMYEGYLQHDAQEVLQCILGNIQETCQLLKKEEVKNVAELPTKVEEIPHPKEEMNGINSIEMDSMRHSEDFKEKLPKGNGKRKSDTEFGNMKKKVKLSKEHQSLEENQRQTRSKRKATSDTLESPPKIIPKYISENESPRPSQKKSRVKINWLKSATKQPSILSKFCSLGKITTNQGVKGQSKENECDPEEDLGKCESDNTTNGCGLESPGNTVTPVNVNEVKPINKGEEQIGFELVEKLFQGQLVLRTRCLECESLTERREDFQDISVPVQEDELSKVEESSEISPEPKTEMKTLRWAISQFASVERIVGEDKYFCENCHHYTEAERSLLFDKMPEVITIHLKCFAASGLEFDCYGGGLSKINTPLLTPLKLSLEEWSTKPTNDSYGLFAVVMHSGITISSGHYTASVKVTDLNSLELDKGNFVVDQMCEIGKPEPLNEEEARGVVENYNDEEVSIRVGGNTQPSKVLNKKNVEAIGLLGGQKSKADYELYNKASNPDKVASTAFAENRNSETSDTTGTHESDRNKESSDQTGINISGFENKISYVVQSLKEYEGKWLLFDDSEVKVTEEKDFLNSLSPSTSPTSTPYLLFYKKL
Procedure, shortened: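 In 50mM HEPES pH 7.8 containing 0.5mM EDTA, 1mM TCEP, 0.1 mg/ml BSA and 0.01% Tween-20, 1nM USP1/UAF1 is exposed to compound for 15 min, then Ub-Rho (150nM final) is added and fluorescence is read over time.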

[16] = NFAT Signaling Pathway (AID 444; active means well fitted curve in either direction with a large enough effect, not every such curve was filed as active;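 further: carbachol stimulus at about its EC50 of 1 µM final; on the % scale 0 is the no-effect control and ±100 the full control effect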); settings: Jurkat NFAT-bla M1, carbachol, beta-lactamase ratio, 5 h; at 7.69 µM (top of the series) unless noted
Procedure, shortened: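 Jurkat cells with NFAT-driven β-lactamase reporter and co-expressed M1 receptor, stimulated with carbachol (final 1 uM, ~EC50), compound titration, 5 h at 37 °C. CCF4 loaded 1 h at RT; 460/530 nm ratio gave %activity and AC50.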

[17] = qHTS Assay for Identification of Small Molecule Agonists for Hypoxia Response Element Signaling Pathway (AID 914; active means well fitted activation curve with a large enough effect in the signal ratio, with a control signal flat, not every such curve was filed as active; the % refers to the signal ratio; further: % of control where 0% means no effect); settings: ME-180 (cervical carcinoma) HRE-bla reporter, beta-lactamase ratio, CoCl2, 17 h; activation: stronger effect = higher value
Procedure, shortened: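 HRE-bla ME-180 assay for agonist-like enhancement of an EC50 CoCl2 stimulus: 17 h at 37 degrees Celsius, CCF4 for 2.5 h, ratiometric 460/530 nm signal converted to %Activity and fitted to AC50.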

[18] = target: Dual specificity protein kinase CLK4 (Homo sapiens) (UniProt Q9HAZ1); experiment: qHTS Assay for Inhibitors of CDC-like Kinase 4 (Kinase-Glo Assay) (AID 1770); settings: recombinant Clk4, Kinase-Glo ATP depletion luminescence; series mostly up to 66.7 µM; further: potency means the concentration at half of the fitted maximal effect; nearly all actives have a fitted effect of over 65% in size
Sequence of Dual specificity protein kinase CLK4 (Homo sapiens) (Q9HAZ1 whole entry, looked up): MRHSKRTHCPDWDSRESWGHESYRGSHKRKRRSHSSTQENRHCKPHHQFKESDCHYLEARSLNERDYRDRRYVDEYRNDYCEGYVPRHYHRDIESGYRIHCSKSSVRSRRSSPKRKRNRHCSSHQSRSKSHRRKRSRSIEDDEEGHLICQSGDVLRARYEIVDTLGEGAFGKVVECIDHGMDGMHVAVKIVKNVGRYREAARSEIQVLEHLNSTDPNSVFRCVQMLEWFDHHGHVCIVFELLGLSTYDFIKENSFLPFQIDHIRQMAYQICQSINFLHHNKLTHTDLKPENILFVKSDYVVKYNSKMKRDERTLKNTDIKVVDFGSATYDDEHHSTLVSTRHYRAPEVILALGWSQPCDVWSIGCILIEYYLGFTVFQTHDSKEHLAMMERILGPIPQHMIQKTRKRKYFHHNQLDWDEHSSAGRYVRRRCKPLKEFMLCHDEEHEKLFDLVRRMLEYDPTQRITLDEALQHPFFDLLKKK
Procedure, shortened: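 Substrate mix (RS peptide 100 uM, ATP 1 uM) dispensed, compound pinned in, then Clk4 added to 25 nM final. Incubated 4.5 h at RT; Kinase-Glo reagent added, luminescence read after 5 min.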

[19] = target: Dual specificity protein kinase CLK4 (Homo sapiens) (UniProt Q9HAZ1); experiment: qHTS Assay for Inhibitors of CDC-like Kinase 4 (ADP-Glo Assay) (AID 1771); settings: recombinant CLK4, ADP-Glo luminescence; series mostly up to 80 µM; further: potency means the concentration at half of the fitted maximal effect; nearly all actives have a fitted effect of over 70% in size
Procedure, shortened: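 ADP production was read by ADP-Glo luminescence after residual ATP depletion, following 1 h room-temperature reaction of 25 nM Clk4, 1 uM ATP and 100 uM RS peptide with MgCl2, EGTA, DTT and Triton X-100.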

[20] = target: Dual specificity protein kinase CLK4 (Homo sapiens) (UniProt Q9HAZ1); experiment: qHTS Assay for Inhibitors of CDC-like Kinase 4 (ADP-FP Assay) (AID 1795); settings: Transcreener ADP fluorescence polarization; series mostly up to 50 µM; further: potency means the concentration at half of the fitted maximal effect; nearly all actives have a fitted effect of over 60% in size
Procedure, shortened: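 Clk4 6.25 nM; RS peptide 100 uM; ATP 1 uM; 25 mM Tris pH 7.5, 10 mM MgCl2; 1 h reaction. ADP detected via antibody/orange tracer FP displacement; TG003 positive control.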

[21] = measured here: cell count channel max response
[22] = measured here: lipid channel max response

COc1cccc(-c2nc(Nc3ccncc3)c3ccccc3n2)c1
Potency [1]: 2.53 µM (active)
activity change, negative = inhibition [2]: -6.31% (inactive)
Potency [3]: 0.794 µM (active)
activity, negative = inhibition [4]: -15.1% (inactive)
Potency [5]: > 46 µM (inactive)
Potency [6]: > 46 µM (inactive)
Potency [7]: inactive
Potency [8]: inactive
Potency [9]: 2.51 µM (active)
Potency [10]: inactive
Potency [11]: 3.16 µM (active)
Potency [12]: inactive
outcome [13]: inactive
activity change, negative = inhibition [14]: -7.83% (inactive)
max response [14, 21]: -14.4%
max response [14, 22]: -19.7%
Potency [15]: 39.8 µM (active)

CN1CCc2c(cc(O)c(O)c2Cl)C(c2cccc(Cl)c2)C1 (stereo not drawn)
activity change, negative = inhibition [14]: -5.99% (inactive)
max response [14, 21]: 26.1%
max response [14, 22]: 9.27%

COc1cccc(-c2ccc3ncnc(NCCNC(C)=O)c3c2)c1
Potency [1]: > 11.4 µM (inactive)
activity change, negative = inhibition [2]: -19.2% (inactive)
Potency [3]: 3.16 µM (active)
activity change, negative = inhibition [16]: 21% (inactive)
activity, negative = inhibition [4]: 11% (inactive)
Potency [5]: > 46 µM (inactive)
Potency [6]: > 46 µM (inactive)
Potency [7]: inactive
Potency [8]: inactive
Potency [10]: inactive
activation [17]: 5.52% (inactive)
activity change, negative = inhibition [14]: -2.84% (inactive)
max response [14, 21]: -13.2%
max response [14, 22]: -16.4%
Potency [18]: 0.355 µM (active)
Potency [19]: 0.447 µM (active)
Potency [20]: 0.282 µM (active)
Potency [15]: inactive

CC(C)=CCC/C(C)=C/CC/C(C)=C/CC/C(C)=C/CC/C(C)=C/CC/C(C)=C/CC/C(C)=C/CC/C(C)=C/CC/C(C)=C/CO
Potency [12]: inactive
outcome [13]: inactive
activity change, negative = inhibition [14]: 5.78% (inactive)
max response [14, 21]: 6.17%
max response [14, 22]: 20.4%
Potency [15]: inactive

C#C[C@]1(OC(C)=O)CCC2C3CCC4=CC(=O)CCC4C3CC[C@]21C (stereo partly drawn)
Potency [10]: inactive
Potency [12]: inactive
outcome [13]: inactive
activity change, negative = inhibition [14]: -18.5% (inactive)
max response [14, 21]: -10.7%
max response [14, 22]: -26.2%
Potency [15]: inactive

CNC(=O)[C@H]1O[C@@H](n2cnc3c(N)ncnc32)[C@H](O)[C@H]1O
activity change, negative = inhibition [14]: -1.94% (inactive)
max response [14, 21]: -22.6%
max response [14, 22]: -24.5%

COc1ccc(/C=C/C(=O)O)cc1OC
activity change, negative = inhibition [14]: 14.6% (inactive)
max response [14, 21]: 4.45%
max response [14, 22]: 26.5%

NC(=NCc1ccc(Cl)c(Cl)c1)NC(=O)c1nc(Cl)c(N)nc1N
activity change, negative = inhibition [2]: -11.5% [at 38 µM] (inactive)
Potency [3]: 10 µM (active)
activity, negative = inhibition [4]: 5.12% [at 38 µM] (inactive)
Potency [5]: > 46 µM (inactive)
Potency [6]: > 46 µM (inactive)
Potency [10]: inactive
activity change, negative = inhibition [14]: 0.442% (inactive)
max response [14, 21]: -3.02%
max response [14, 22]: -2.51%

Nc1c2ccccc2nc2ccccc12 (tested in a mixture with another compound)
Potency [10]: inactive
Potency [12]: inactive
outcome [13]: inactive
activity change, negative = inhibition [14]: -15.1% (inactive)
max response [14, 21]: -8%
max response [14, 22]: -17.5%
Potency [15]: inactive

C[n+]1cccc(C(=O)[O-])c1
Potency [9]: inactive
outcome [13]: inactive
activity change, negative = inhibition [14]: 6.06% (inactive)
max response [14, 21]: -1.12%
max response [14, 22]: 2.73%
Potency [15]: inactive

CC(=O)Oc1ccc2c(c1)CCC1C2CC[C@]2(C)C(OC(C)=O)CCC12 (stereo partly drawn)
outcome [13]: inactive
activity change, negative = inhibition [14]: -2.53% (inactive)
max response [14, 21]: 4%
max response [14, 22]: 4.34%
